Experimental data: PubChem BioAssay
Values without a mark were called inactive. How the calls were made is not given here.

Target: Pantothenate synthetase (Mycobacterium tuberculosis (strain ATCC 25618 / H37Rv)) (UniProt P9WIL5)
Experiment: Coupled enzyme confirmation of inhibitors against recombinant Mtb PanC (AID 375);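 further: 0% = full reaction with vehicle and 100% = no enzyme background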
Details: coupled enzyme assay; at 10 µM, active compounds read high

Chain of Pantothenate synthetase (Mycobacterium tuberculosis (strain ATCC 25618 / H37Rv)) (P9WIL5 whole entry, looked up): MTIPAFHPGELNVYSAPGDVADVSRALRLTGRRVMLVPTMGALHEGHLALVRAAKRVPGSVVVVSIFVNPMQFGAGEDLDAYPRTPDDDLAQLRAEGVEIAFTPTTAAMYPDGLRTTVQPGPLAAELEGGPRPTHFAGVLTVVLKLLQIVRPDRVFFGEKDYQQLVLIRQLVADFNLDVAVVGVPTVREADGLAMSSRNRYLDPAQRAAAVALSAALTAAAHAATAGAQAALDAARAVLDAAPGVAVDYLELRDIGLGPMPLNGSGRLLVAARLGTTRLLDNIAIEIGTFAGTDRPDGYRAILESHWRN

Row | Structure (SMILES) | inhibition [%]
1 | CCCn1c(SCC(=O)Nc2ccccc2C(=O)OCC)nc2c1c(=O)n(C)c(=O)n2C | 0
2 | O=C1C2CCCN2C(c2ccccc2)N1c1ccc(Cl)cc1 (stereo not given) | 1
3 | CC(C)COc1ccc(C(=O)OCCN2CCOCC2)cc1 | 1
4 | CC1CCN(Cc2ccc(NC(=O)C3CCN(c4nnc(-n5cccc5)s4)CC3)cc2)CC1 | 0
5 | COc1ccc(S(=O)(=O)NCC(c2cccnc2)N2CCN(c3ccc(F)cc3)CC2)cc1C (stereo not given) | 0
6 | CO/C([O-])=N/c1c[n+](-c2ccc(C)cc2)no1 | 0
7 | Cc1cc2cc(CN(CCCN3CCOCC3)C(=O)NC3CCCCC3)c(=O)[nH]c2cc1C | 2
8 | O=C(CCNC(=O)Cn1ccc2ccccc2c1=O)NCCN1CCN(c2ccccc2F)CC1 | 0
9 | CN(C)/C=c1\sc2c(C#N)cc(C(=O)c3ccc(Br)cc3)n2c1=O | 5
10 | CC1(C)Oc2ccc3ccc(=O)oc3c2C(N2CCCCC2)C1O (stereo not given) | 0
11 | CCOC(=O)CNC(=O)C(Cc1ccccc1)NS(=O)(=O)c1ccc2c(c1)CCC(=O)N2 (stereo not given) | 0
12 | CC(C)Cc1nc(S(=O)(=O)c2ccc(Cl)cc2)c(N2CCOCC2)o1 | 0
13 | CC(C)(C)n1nnnc1CN1CCN(C2CCCC2)CC1 | 3
14 | Cc1ccccc1-n1nnnc1SCC(=O)Nc1ccc(S(=O)(=O)N2CCCC2)cc1 | 0
15 | Cc1noc(C)c1CSc1nnc2n(-c3ccccc3)c(=O)c3ccccc3n12 | 0
16 | O=c1cc(CSc2nnc(COc3ccc(Cl)cc3)o2)c2ccccc2[nH]1 | 3
17 | CCOc1ccc(OCC)c(NC(=O)C2CCN(S(=O)(=O)c3cnc[nH]3)CC2)c1 | 4
18 | COc1ccc2cc(C(c3nnnn3C(C)(C)C)N3CCc4ccccc4C3)c(=O)[nH]c2c1 (stereo not given) | 11
19 | CC(CCc1ccccc1)NC(=O)C1CCN(S(=O)(=O)c2cnc[nH]2)CC1 (stereo not given) | 4
20 | CCn1c(=S)sc2nc(C)sc21 | 1

Row | Structure (SMILES) | inhibition [%]
21 | CCOC(=O)C1CCN(C(=O)CCCCn2c(=O)[nH]c3ccccc3c2=O)CC1 | 2
22 | O=C(CCc1nc2ccccc2s1)OCC(=O)N1CCN(C(=O)c2ccco2)CC1 | 4
23 | Cc1noc(NS(=O)(=O)c2ccc(N3C(=O)c4ccccc4C3=O)cc2)c1C | 3
24 | CCOC(=O)c1c(NC(=O)CSc2nnc(-c3ccc(OC)cc3)o2)sc2c1CCC2 | 3
25 | CCOP(=O)(c1ccc(N(C)C)cc1)C(O)c1cc(OC)c(OC)c(OC)c1 (stereo not given) | 0
26 | COc1ccc(-n2ncc3c(NCc4ccccn4)ncnc32)cc1 | 11
27 | Cc1nn(C(=O)c2ccc3c(c2)OCO3)c(N)c1-c1ccccc1 | 0
28 | COCCCn1nnnc1SCC(=O)Nc1nc(C)c(C)s1 | 0
29 | Oc1ccc(-c2onc(C(F)(F)F)c2-c2cscn2)c(O)c1 | 2
30 | COC(=O)c1sccc1NC(=O)c1csc(C)c1 | 6
31 | CCOC(=O)C1CCCN(C(=O)CNS(=O)(=O)c2ccc(Br)s2)C1 (stereo not given) | 8
32 | CCOC(=O)CC(C#N)c1cn(C)c2ccccc12 (stereo not given) | 4
33 | Cn1cccc1Cc1nnc(SCC(=O)N2CCOCC2)n1-c1ccc(F)cc1 | 0
34 | CCOc1ccc(N(C)S(=O)(=O)c2ccc3[nH]cc(C(=O)NCC4CCCO4)c(=O)c3c2)cc1 (stereo not given) | 0
35 | COc1ccc(-c2nnc(SCC(=O)N3CCCCC3)o2)cc1OC | 0
36 | COc1cccc(-c2nc3n(n2)C(c2cccs2)C(C(=O)Nc2cccnc2)=C(C)N3)c1 (stereo not given) | 0
37 | Cc1nc(SC2C=CS(=O)(=O)C2)n[nH]1 (stereo not given) | 5
38 | Oc1ccc2[nH]cnc2c1CN1CCCCC1 | 0
39 | Cc1cc(/C=c2/sc3nc4ccccc4n3c2=O)c(C)n1-c1ccccn1 | 1
40 | CCOC(=O)c1cc2sccc2n1CC(=O)Nc1ccc2c(c1)OCCO2 | 0
